From ChEMBL document CHEMBL3988442, “University of Dundee, Small-Polar-MMV Screening Library” (2021)
The whole screen tested about 66,000 compounds, of which about 960 (1.5%) showed an effect of 50% or more. The full list was thinned out, with strong results kept by preference.

Tested on: Trypanosoma brucei
Assay: Trypanosoma brucei 72 hour study
Type: functional, organism-based
Design: scale not given: in the data most compounds retested in dose-response had high values

CCN1CCn2c(C)cnc2C12CCN(C(=O)NC)CC2.O=C(O)C(F)(F)F
Percent Effect (30.3 µM, […]): -20.19%

CCc1n[nH]c(C2CN(C(=O)CCn3ccccc3=O)CCO2)n1 (centres undefined)
Percent Effect (30.3 µM, […]): 7.899%

Cc1nc(CNc2cccc(Cl)c2Cl)cs1
Percent Effect (30.3 µM, […]): 13.05%

CC(C)N1CCC(c2n[nH]cc2-c2ccnc(N)c2)C1 (centres undefined)
Percent Effect (30.3 µM, […]): 2.3%

COc1cc(N2C[C@@H]3COC[C@]3(COCc3ccncc3)C2)ncn1.O=C(O)C(F)(F)F.O=C(O)C(F)(F)F
Percent Effect (30 µM, 30.03 µM): -12.8%

CNC(=O)[C@@H]1C[C@H]2CN(C(=O)c3ccco3)C[C@H]2N1C(C)C.O=C(O)C(F)(F)F
Percent Effect (30.3 µM, […]): -12.88%

CN(C)c1nc(N)nc(CN2CCCC2c2cccs2)n1 (centres undefined)
Percent Effect (30 µM, 30.03 µM): -6.91%

COc1ccc(C2Nc3cc(Cl)ccc3C3=NCCN32)cc1O (centres undefined)
Percent Effect (30.3 µM, […]): 12.75%

C1CC(NCC2CC2)CN(Cc2noc(C3CC3)n2)C1 (centres undefined)
Percent Effect (30.3 µM, […]): -4.666%

Cc1ncc2c(n1)CN(Cc1cccc3c1OCCO3)CC2
Percent Effect (30 µM, 30.03 µM): -9.069%

O=C(Cn1c(=O)oc2ccccc21)NCC1(O)CCc2ccccc2C1 (centres undefined)
Percent Effect (30 µM, 30.03 µM): -11.94%

CN(Cc1cccnc1)C1COC2(CCN(Cc3nccs3)CC2)C1.O=C(O)C(F)(F)F.O=C(O)C(F)(F)F.O=C(O)C(F)(F)F (centres undefined)
Percent Effect (30.3 µM, […]): -7.601%

CN1CCCC[C@@H]2[C@H]1[C@@H](c1ccccc1)CCN2C(=O)c1ccccc1
Percent Effect (30.3 µM, […]): 97.59%

Fc1cccc(N2CCCC3(CN(Cc4nccs4)CCO3)C2)c1.O=C(O)C(F)(F)F.O=C(O)C(F)(F)F (centres undefined)
Percent Effect (30.3 µM, […]): 9.59%

O=C(CN1C[C@H]2C[C@H](OCc3ccccc3)C[C@H]2C1)N1CCOCC1
Percent Effect (30.3 µM, […]): -15.88%

CN(C)C[C@]12COC[C@H]1CN(Cc1ccc3c(c1)OCO3)C2.O=C(O)C(F)(F)F.O=C(O)C(F)(F)F
Percent Effect (30.3 µM, […]): 5.402%

O=C(Cn1ccc2c(Cl)cccc21)N[C@@H](C(=O)O)c1ccccc1
Percent Effect (30 µM, 30.03 µM): 60.67%

Cc1ccc(C)c(CSc2nnc(C(N)C(C)C)o2)c1.Cl (centres undefined)
Percent Effect (30 µM, 30.03 µM): -51.12%

Cc1ccc(C)c(CN(CC(N)=O)C(C)C)c1
Percent Effect (30 µM, 30.03 µM): -11.18%

CN1CC[C@]2(CN(CC3CCOC3)C[C@H]2c2ccccc2)C1=O.O=C(O)C(F)(F)F (some centres undefined)
Percent Effect (30.3 µM, […]): -23.92%

Cc1cccc(N2CCC3(CCCN(C(=O)c4cccnc4)C3)CC2)n1.O=C(O)C(F)(F)F.O=C(O)C(F)(F)F
Percent Effect (30 µM, 30.03 µM): -24.82%

O=C(N[C@H]1CC[C@@]2(CCC(=O)N2CC2CC2)CC1)c1cnccn1
Percent Effect (30.3 µM, […]): -8.587%

FC1(F)CCN(Cc2ccncc2)CC12CCN(c1cccnc1)C2.O=C(O)C(F)(F)F.O=C(O)C(F)(F)F.O=C(O)C(F)(F)F (centres undefined)
Percent Effect (30.3 µM, […]): -14.72%

CCc1ccc(NC(=O)N2C[C@H]3C[C@H](C(=O)NC4CCC4)[C@@H](C2)O3)cc1
Percent Effect (30.3 µM, […]): -16.27%

CC1(C)CN(C(CNC2=NCCN2)c2ccc(Cl)cc2)CCO1.I (centres undefined)
Percent Effect (30 µM, 30.03 µM): 11.29%

O=C(O)C(F)(F)F.O=C1CC2(CNCCN(C(=O)Nc3ccccc3)C2)CN1 (centres undefined)
Percent Effect (30.3 µM, […]): -24.96%

COc1ccc(C2Nc3ccccc3C3=NCCCN32)cc1OC (centres undefined)
Percent Effect (30 µM, 30.03 µM): -8.154%

Cn1cc(CN2CCC(F)(F)C3(CCN(c4ncc(F)cn4)C3)C2)cn1.O=C(O)C(F)(F)F (centres undefined)
Percent Effect (30.3 µM, […]): -7.399%

CC(N)C(=O)N1CCC(Oc2cccc(C(F)(F)F)c2)CC1 (centres undefined)
Percent Effect (30.3 µM, […]): 98.32%

CCCc1cc(=O)[nH]c(-n2nc(C3CC3)cc2N)n1
Percent Effect (30 µM, 30.03 µM): 78.26%

Cl.Fc1cccc(F)c1Cn1c(C2CCNCC2)cc2cccnc21
Percent Effect (30.3 µM, […]): 90.9%

COc1ccc(CN2CC(=O)N(c3ccc(C)cc3)CC2C)cc1O (centres undefined)
Percent Effect (30 µM, 30.03 µM): -20.88%

CC(C)C1CN(c2cccc(C#N)n2)CCCN1CC1CC1 (centres undefined)
Percent Effect (30.3 µM, […]): -2.966%

CCCN(C(=O)c1ccncc1)c1nc2c(s1)CCc1c-2cnn1C
Percent Effect (30.3 µM, […]): 55.53%

NC[C@H]1CC[C@H](C(NC(=O)CC2CCCC2)c2ccccn2)CC1 (some centres undefined)
Percent Effect (30.3 µM, […]): -41.17%

CCCNC(=O)c1nn(CC)cc1NC(=O)c1c(C)nn(C)c1C
Percent Effect (30.3 µM, […]): 45.33%

CN1CCN(Cc2ccncc2)C(=O)C12CCN(Cc1ccsc1)CC2.O=C(O)C(F)(F)F.O=C(O)C(F)(F)F.O=C(O)C(F)(F)F
Percent Effect (30.3 µM, […]): -53.7%

CC(C)N(C)Cc1cnc2n1CCN(Cc1cccc(F)c1)C2.O=C(O)C(F)(F)F.O=C(O)C(F)(F)F
Percent Effect (30.3 µM, […]): -6.591%

O=C(Nc1ccc(-c2cnc(NCCO)nc2)cc1)[C@@H]1CCCCN1
Percent Effect (30.3 µM, […]): 53.19%

CNCC(=O)Nc1ccc(-c2cnc(NCCS(C)(=O)=O)nc2)cc1
Percent Effect (30.3 µM, […]): -12.7%

CN1CCN(C(=O)C2CCCN(c3cccnn3)C2)CC1 (centres undefined)
Percent Effect (30.3 µM, […]): 101%

Cc1nnc(N2CC[C@H](OCC3CC3)[C@@H](Cc3ccccc3)C2)s1.O=C(O)C(F)(F)F
Percent Effect (30 µM, 30.03 µM): -16.49%

CC(C)c1ccc(C(CN)N2CCc3sccc3C2)cc1 (centres undefined)
Percent Effect (30.3 µM, […]): 99.87%

O=C(O)C(F)(F)F.O=C(O)C(F)(F)F.c1cc(CN2CC[C@@H]3[C@@H](CO[C@H]3CN3CCOCC3)C2)cs1
Percent Effect (30.3 µM, […]): -46.86%

Cc1nc[nH]c1CN(Cc1ccccc1)C1CC(C)(C)NC(C)(C)C1.O=C(O)CC(O)(CC(=O)O)C(=O)O
Percent Effect (30.3 µM, […]): 9.969%

CNC(=O)[C@@]12CCO[C@@H]1CCN(Cc1ccc3c(c1)OCO3)C2.O=C(O)C(F)(F)F
Percent Effect (30.3 µM, […]): -39.27%

Cl.O=C1CC2(CCCNC2)C(=O)N1Cc1ccc(Cl)cc1 (centres undefined)
Percent Effect (30.3 µM, […]): 7.931%

Cc1noc(C)c1CN1CCn2cc(CN3CCCC3)nc2C1.O=C(O)C(F)(F)F.O=C(O)C(F)(F)F
Percent Effect (30.3 µM, […]): 0.2362%

Cc1ccc(CN2CCc3ncnc(-c4ccncc4)c3CC2)o1.O=C(O)C(F)(F)F.O=C(O)C(F)(F)F
Percent Effect (30.3 µM, […]): -37.96%

Nc1ncncc1-c1noc([C@@H]2CCCN2CCCc2ccccc2)n1
Percent Effect (30.3 µM, […]): 101.5%

Nc1ncncc1-c1noc([C@@H]2CCCN2CC2CC2)n1
Percent Effect (30.3 µM, […]): -4.914%

Nc1ncncc1-c1noc([C@@H]2CCCN2Cc2cccnc2)n1
Percent Effect (30.3 µM, […]): -3.258%

O=C(O)C(F)(F)F.O=C(O)C(F)(F)F.c1cncc(-c2nnn3c2COCC(CNC2CCOCC2)C3)c1 (centres undefined)
Percent Effect (30 µM, 30.03 µM): -0.7004%

CC(=O)N1C[C@@H](c2ccsc2)[C@@H]2CN(Cc3ccccc3)CC[C@@H]21
Percent Effect (30 µM, 30.03 µM): 3.298%

COc1cccc(CN2CC[C@H]3[C@@H](C2)[C@H](c2ccsc2)CN3C(C)=O)c1
Percent Effect (30.3 µM, […]): -3.85%

COc1cccc([C@H]2CN(C(C)=O)[C@@H]3CCN(Cc4ccsc4)C[C@H]23)c1.Cl
Percent Effect (30.3 µM, […]): 96.3%

Cc1nnsc1C(=O)N1C[C@H]2CC[C@@H]1CN(c1cnccn1)C2
Percent Effect (30 µM, 30.03 µM): 0.47%

Cc1cnc2c(c1NCc1cccnc1)c(=O)n(C)c(=O)n2C
Percent Effect (30 µM, 30.03 µM): -45.54%

CCc1noc(CN2CCN(C(=O)C3CC3)CC2)n1
Percent Effect (10 µM): -20.32%

CCCS(=O)(=O)NCc1nc(C)cc(N2CCCC2)n1
Percent Effect (30 µM, 30.03 µM): 60.24%

O=S(=O)(Cc1ccccc1)NCc1nnc2n1CCC2
Percent Effect (30 µM, 30.03 µM): -38.65%

CCS(=O)(=O)NCc1nc(C)cc(N2CCOCC2)n1
Percent Effect (30 µM, 30.03 µM): -12.8%

CCS(=O)(=O)NCc1nc(C)cc(N2CCCC2)n1
Percent Effect (30 µM, 30.03 µM): 4.691%

Cc1cc(N2CCCC2)nc(CNS(=O)(=O)Cc2ccccc2)n1
Percent Effect (30 µM, 30.03 µM): 99.66%

CCS(=O)(=O)NCc1nc(C)cc(N2CCCCC2)n1
Percent Effect (30 µM, 30.03 µM): -14.09%

O=C1[C@H]2CC[C@H](CN(Cc3nnc(C4CC4)o3)C2)N1Cc1cscn1
Percent Effect (30 µM, 30.03 µM): -30.68%

CCN1CCOCC12CCN(C(=O)C1CCC1)CC2.O=C(O)C(F)(F)F
Percent Effect (30.3 µM, […]): -58.96%

Cc1ccc(F)cc1NS(=O)(=O)c1cc2c(c(C(=O)O)c1)OCCO2
Percent Effect (30.3 µM, […]): -13.96%

O=C(O)C(F)(F)F.O=C(c1ccco1)N1C[C@H]2CCCN(Cc3nccs3)[C@H]2C1
Percent Effect (30 µM, 30.03 µM): 20.08%

CN1CCC(c2cccc(Cc3ccccc3)n2)CC1
Percent Effect (30.3 µM, […]): 2.73%

CN(C)C(=O)CN1CCC(c2cccc(Cc3ccc(F)cc3)n2)CC1
Percent Effect (30.3 µM, […]): -2.775%

CN1CCC(c2cccc(Cc3ccc(F)cc3)n2)CC1
Percent Effect (30.3 µM, […]): 22.86%

CC(=O)N1CCCC1c1cccc(Cc2ccccc2F)n1 (centres undefined)
Percent Effect (30.3 µM, […]): 99.36%

CN1CCCC1c1cccc(Cc2ccc(F)cc2)n1 (centres undefined)
Percent Effect (30.3 µM, […]): 99.38%

CC(=O)N1CCCC1c1cccc(NCc2ccccc2F)n1 (centres undefined)
Percent Effect (30.3 µM, […]): -16.97%

CC(=O)N1CCCC1c1cccc(Cc2ccccc2Cl)n1 (centres undefined)
Percent Effect (30.3 µM, […]): 2.284%

CN(C)C(=O)CN1CCCC1c1cccc(Cc2ccccc2F)n1 (centres undefined)
Percent Effect (30.3 µM, […]): 100.6%

COCC(=O)N1CCCC1c1cccc(Cc2ccccc2F)n1 (centres undefined)
Percent Effect (30.3 µM, […]): -5.491%

CN(C)C(=O)CCc1cncc(C2CCCN2Cc2ccccn2)n1 (centres undefined)
Percent Effect (30.3 µM, […]): -6.842%

CC(=O)N1CCCC1c1cccc(Cc2ccc(F)cc2)n1 (centres undefined)
Percent Effect (30 µM, 30.03 µM): 14.65%

CN1CCC(c2cccc(Cc3ccc(C(F)(F)F)cc3)n2)CC1
Percent Effect (30.3 µM, […]): 100.8%

CN(C)c1nc(NCCCN2CCc3ccccc32)ncc1F
Percent Effect (30 µM, 30.03 µM): -2.481%

CC1CCN(c2ncc3c(n2)CN(Cc2cccc(F)c2)C3=O)CC1
Percent Effect (30 µM, 30.03 µM): -36.51%

Cl.c1cn(-c2cnc(C3CCCNC3)cn2)cn1 (centres undefined)
Percent Effect (30.3 µM, […]): -22.3%

Cc1ccnc(NC(=O)C2CCN(CCCn3ccnc3)CC2)c1
Percent Effect (30 µM, 30.03 µM): -9.272%

Cc1ncn(CCNC(=O)Nc2ccc(OC(F)(F)F)cc2)c(=O)c1C
Percent Effect (30 µM, 30.03 µM): -6.151%

Cc1cc(C2CCCN(Cc3nc(Cc4ccccc4)no3)C2)n[nH]1 (centres undefined)
Percent Effect (30 µM, 30.03 µM): -33.51%

Cc1ccc(CN2CCC3(CC2)CC(N2CCN(C)CC2)CO3)s1.O=C(O)C(F)(F)F.O=C(O)C(F)(F)F.O=C(O)C(F)(F)F (centres undefined)
Percent Effect (30.3 µM, […]): -296.4%

Cc1cncc(C(=O)N2CC[C@@]3(C[C@H](NS(C)(=O)=O)CCO3)C2)c1.O=C(O)C(F)(F)F
Percent Effect (30.3 µM, […]): -90.12%

CCN1CCCn2c(nc(CNC(=O)c3cnoc3C)cc2=O)C1.O=C(O)C(F)(F)F
Percent Effect (30 µM, 30.03 µM): 9.742%

CN(C)S(=O)(=O)N1CCCC(c2cccc(Cc3ccc(F)cc3)n2)C1 (centres undefined)
Percent Effect (30.3 µM, […]): 41.5%

Fc1cccc(Cc2cncc(C3CCCN3C3CCOCC3)n2)c1 (centres undefined)
Percent Effect (30.3 µM, […]): 9.592%

CN1CCCC1c1cccc(Cc2ccccc2F)n1 (centres undefined)
Percent Effect (30.3 µM, […]): 101.4%

c1ccc(Cc2cncc(C3CCCN3C3CCOCC3)n2)cc1 (centres undefined)
Percent Effect (30.3 µM, […]): -18.14%

CN(C)S(=O)(=O)N1CCCC(c2cccc(Cc3ccccc3)n2)C1 (centres undefined)
Percent Effect (30 µM, 30.03 µM): -81.93%

CN(C)S(=O)(=O)N1CCCC(c2cccc(Cc3ccc(Cl)cc3)n2)C1 (centres undefined)
Percent Effect (30.3 µM, […]): 99.29%

c1ccc(Cc2cccc(C3CCCN3C3CCOCC3)n2)cc1 (centres undefined)
Percent Effect (30.3 µM, […]): 101%

CN(C)S(=O)(=O)N1CCCC(c2cccc(Cc3ccccc3F)n2)C1 (centres undefined)
Percent Effect (30.3 µM, […]): 46.46%

CS(=O)(=O)N1CCCC1c1cccc(Cc2ccccc2F)n1 (centres undefined)
Percent Effect (30.3 µM, […]): 0.4351%
